Tests used:
Conditions in all cases: concentration: 1 μM, replicates: in singlicate; n = 1
ABL2 = test system: ABL2
ACVR1B = test system: ACVR1B
ACVR1 = test system: ACVR1
ACVR2A = test system: ACVR2A
ACVR2B = test system: ACVR2B
ACVRL1 = test system: ACVRL1
ADCK3 = test system: T1, ADCK3
T1 construct: gene CABC1

ADCK4 = test system: ADCK4
AKT1 = test system: AKT1
AKT2 = test system: AKT2
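Note: KINOMEscan kinase panel screen.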

| SMILES | %Inh (ABL2) [%] | %Inh (ACVR1B) [%] | %Inh (ACVR1) [%] | %Inh (ACVR2A) [%] | %Inh (ACVR2B) [%] | %Inh (ACVRL1) [%] | %Inh (ADCK3) [%] | %Inh (ADCK4) [%] | %Inh (AKT1) [%] | %Inh (AKT2) [%] |
| --- | --- | --- | --- | --- | --- | --- | --- | --- | --- | --- |
| Cc1cc(N2CCC(NS(=O)(=O)c3ccc(F)cc3)CC2)nc(Nc2cccc(C#N)c2)n1.O=C(O)C(F)(F)F [GSK1653537] | 2 | 0 | 0 | 0 | 0 | 0 | 0 | 0 | 0 | 20 |
| Clc1cc(Nc2ncnc3cc[nH]c23)ccc1OCc1ccccn1 | 0 | 28 | 10 | 0 | 0 | 5 | 9 | 3 | 10 | 19 |
| Fc1cccc(COc2ccc(Nc3ncnc4nn5ccccc5c34)cc2Cl)c1 [GW689066] | 1 | 0 | 0 | 0 | 0 | 0 | 5 | 42 | 0 | 3 |
| O=C(Nc1ccccc1F)NC1CCN(c2ccnc(Nc3ccc(F)cc3)n2)C1 (stereo not shown) [GSK1379722] | 9 | 0 | 25 | 0 | 0 | 0 | 20 | 40 | 0 | 13 |
